Source: the supplement of paper PMC10646978
± gives the standard deviation.

Legend:
Settings in all cases: modulator concentration 10 µM
[1] = system: RAW-Dual (murine macrophage reporter line); test: NF-kB reporter (SEAP) activity fold change vs agonist alone; higher = enhanced NF-kB activity
How it was run: (§1)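 In 384-well plates holding 50 000 RAW-Dual murine macrophage reporter cells per well, compound at 10 μM final was pre-incubated for 1 hour at 37 °C, after which a PRR agonist was added overnight. Supernatant SEAP read with QUANTI-Blue at 620 nm absorbance reported NF-κB, and Lucia luciferase read with QUANTI-Luc luminescence reported IRF. Fold change values come from dividing each reporter signal by the mean of agonist-only control wells on the same plate, averaged over replicate plates with propagated errors.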

[2] = system: RAW-Dual (murine macrophage reporter line); test: IRF reporter (Lucia luciferase) activity fold change vs agonist alone; higher = enhanced IRF activity
How it was run: as §1

[3] = system: RAW-Dual (murine macrophage reporter line); test: viability score (confluency relative to resting cells, overnight) (fraction); higher = more viable, active = viable (0.7 or more)
How it was run: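 RAW-Dual macrophages in 384-well plates were exposed overnight to compound at 10 μM final. Confluency was imaged with IncuCyte, and two confluency masks were generated with IncuCyte software over all imaged wells. The viability score is confluency expressed relative to resting cells. Compounds were called viable if both masks exceeded 70% of resting cells.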

[4] = agonist: CpG ODN 1826 0.5 ug/mL

Compound | NF-kB reporter [1, 4] | NF-kB reporter ([1]; agonist: LPS 0.1 ug/mL) | NF-kB reporter ([1]; agonist: MPLA […]) | IRF reporter ([2]; agonist: 3'3'-cGAMP 10 ug/mL) | IRF reporter ([2]; agonist: LPS 0.1 ug/mL) | IRF reporter ([2]; agonist: MPLA […]) | viability score [3]
Cc1cn(C2C=CC(CO)O2)c(=O)[nH]c1=O (configuration not stated) | 1.02 ± 0.15 | 0.902 ± 0.27 | 0.981 ± 0.06 | 0.886 ± 0.041 | 1.04 ± 0.27 | 1.04 ± 0.2 | 0.984 (active)
CC[C@@]1(O)C(=O)OCc2c1cc1n(c2=O)Cc2cc3c(CN(C)C)c(O)ccc3nc2-1 [Prestw-1196] | 2.33 ± 0.13 | 1.27 ± 0.08 | 2.43 ± 0.16 | 2.88 ± 0.099 | 3.79 ± 0.35 | 3.07 ± 0.43 | 0.689 (inactive)
O=C(COC(=O)c1ccc2ccccc2n1)c1ccc(Br)cc1 | 0.988 ± 0.16 | 1.05 ± 0.11 | 1.06 ± 0.14 | 0.972 ± 0.033 | 1.29 ± 0.25 | 1.42 ± 0.26 | 1 (active)
C=CCn1c(S)nnc1-c1cc(OC)c(OC)c(OC)c1 | 0.986 ± 0.076 | 1.05 ± 0.084 | 0.988 ± 0.11 | 0.97 ± 0.041 | 1.14 ± 0.18 | 1.08 ± 0.12 | 1.03 (active)
O=C1OC(=O)C2C3CCC(O3)C12 (configuration not stated) | 1.66 ± 0.13 | 1.45 ± 0.15 | 2.06 ± 0.2 | 1.77 ± 0.076 | 1.65 ± 0.22 | 1.72 ± 0.38 | 0.94 (active)
CC(/C=C1\SC(=S)N(CC(=O)O)C1=O)=C\c1ccccc1 | 0.7 ± 0.036 | 0.822 ± 0.093 | 1.05 ± 0.094 | 0.977 ± 0.048 | 1.4 ± 0.29 | 1.66 ± 0.52 | 0.962 (active)
CC(C)(O)c1ccccc1CC[C@@H](SCC1(CC(=O)O)CC1)c1cccc(/C=C/c2ccc3ccc(Cl)cc3n2)c1 [Prestw-1189] | 1.1 ± 0.084 | 0.765 ± 0.056 | 1.04 ± 0.098 | 1.05 ± 0.048 | 1.27 ± 0.16 | 1.41 ± 0.34 | 0.881 (active)
O=C(Nc1ncc(S(=O)(=O)c2ccc([N+](=O)[O-])cc2)s1)c1cccs1 | 1.06 ± 0.11 | 1.09 ± 0.06 | 0.914 ± 0.06 | 0.987 ± 0.03 | 1.49 ± 0.27 | 1.18 ± 0.21 | 1.01 (active)
O=C(NCCc1csc(-c2ccc(F)cc2)n1)c1ccc(Br)cc1 | 0.825 ± 0.064 | 1.18 ± 0.089 | 1.19 ± 0.043 | 0.693 ± 0.027 | 1.07 ± 0.11 | 1.19 ± 0.15 | 0.999 (active)
Nc1nnc(C(=O)O)[nH]1 | 1.04 ± 0.083 | 1.14 ± 0.08 | 1.03 ± 0.043 | 1.06 ± 0.2 | 1.03 ± 0.1 | 1.23 ± 0.19 | 1 (active)
COc1ccc(Cl)cc1NS(=O)(=O)c1c(C)cc(C)cc1C | 0.993 ± 0.14 | 0.937 ± 0.062 | 1.46 ± 0.12 | 1.24 ± 0.11 | 1.16 ± 0.11 | 1.04 ± 0.12 | 0.982 (active)
Cc1cccc(Sc2nccn3c(=O)n(CC(=O)N4CCN(c5ccccc5)CC4)nc23)c1 | 0.924 ± 0.081 | 0.589 ± 0.067 | 0.664 ± 0.043 | 0.28 ± 0.024 | 0.6 ± 0.041 | 0.733 ± 0.12 | 0.983 (active)
Cc1cccc(C(=O)Nc2cccc([N+](=O)[O-])c2C)c1 | 1.1 ± 0.067 | 1 ± 0.062 | 0.86 ± 0.095 | 0.964 ± 0.04 | 1.33 ± 0.15 | 1.12 ± 0.099 | 0.992 (active)
Br.CCCCn1c(=N)n(CC(=O)OC)c2ccccc21 | 1.13 ± 0.1 | 0.957 ± 0.081 | 1.05 ± 0.059 | 0.955 ± 0.055 | 1 ± 0.055 | 1.15 ± 0.15 | 0.999 (active)
Cc1cc(OC2CN(C(=O)CSCc3ccccc3)C2)cc(=O)n1C1CC1 | 1.12 ± 0.056 | 1.07 ± 0.085 | 0.994 ± 0.05 | 0.658 ± 0.034 | 0.986 ± 0.086 | 1.11 ± 0.31 | 1 (active)
Cc1cccc(CS(=O)(=O)N2CCC(S(=O)(=O)c3nccn3C)CC2)c1 | 1.04 ± 0.078 | 1.02 ± 0.082 | 0.983 ± 0.038 | 1.04 ± 0.088 | 0.979 ± 0.089 | 1.05 ± 0.12 | 0.998 (active)
O=C(COCc1ccccc1)NC1CCC(F)(F)CC1 | 0.891 ± 0.068 | 1.03 ± 0.14 | 0.777 ± 0.057 | 0.643 ± 0.036 | 1.1 ± 0.069 | 1.02 ± 0.36 | 1.01 (active)
CCOC(=O)c1sc(NN=Cc2cccc(Cl)c2)nc1C | 1.04 ± 0.12 | 1.06 ± 0.059 | 0.89 ± 0.053 | 0.849 ± 0.039 | 1.57 ± 0.23 | 1.18 ± 0.18 | 1.01 (active)
c1ccc(CNc2nc(N3CCOCC3)nc(N3CCOCC3)n2)cc1 | 0.882 ± 0.24 | 0.947 ± 0.079 | 0.987 ± 0.081 | 0.758 ± 0.027 | 1.09 ± 0.12 | 1.24 ± 0.21 | 0.991 (active)
CCc1ccc2ncc(C#N)c(Nc3cc(OC)c(OC)c(OC)c3)c2c1.Cl | 1.37 ± 0.071 | 1.24 ± 0.17 | 0.931 ± 0.066 | 0.712 ± 0.038 | 0.607 ± 0.078 | 0.725 ± 0.17 | 0.903 (active)
C=CCc1ccc(OCCCOc2ccccc2C(C)=O)c(OC)c1 | 1.02 ± 0.072 | 1.08 ± 0.082 | 1.19 ± 0.049 | 0.66 ± 0.026 | 0.863 ± 0.052 | 1.07 ± 0.12 | 0.99 (active)
Cc1cc(C)n(CCNc2nc3ccccc3s2)n1 | 1.07 ± 0.1 | 1.08 ± 0.085 | 1 ± 0.1 | 1.08 ± 0.055 | 1.18 ± 0.081 | 1.14 ± 0.29 | 0.993 (active)
CC(C)C1=CC2=CCC3C(C)(C(=O)O)CCCC3(C)C2CC1 (configuration not stated) | 0.962 ± 0.076 | 0.863 ± 0.065 | 0.891 ± 0.085 | 0.93 ± 0.03 | 1.22 ± 0.2 | 1.35 ± 0.33 | 1.05 (active)
CCCCCc1ccc(-c2ccc(-c3noc(-c4ccc(CCCC)cc4)n3)cc2)cc1 | 0.969 ± 0.08 | 0.97 ± 0.07 | 0.914 ± 0.086 | 0.94 ± 0.067 | 1.32 ± 0.25 | 1.45 ± 0.31 | 1.01 (active)
COc1c2c(nc3ccccc13)OC(C(C)(O)COC(C)=O)C2 (configuration not stated) | 0.944 ± 0.071 | 1.02 ± 0.11 | 0.953 ± 0.11 | 1.04 ± 0.045 | 1.42 ± 0.15 | 1.3 ± 0.22 | 1 (active)
Cc1cc(O)c(C(C)C)cc1NC(=O)c1cc(C(C)(C)C)oc1C | 1.22 ± 0.12 | 0.884 ± 0.083 | 1.76 ± 0.13 | 0.562 ± 0.025 | 0.998 ± 0.048 | 2.71 ± 0.29 | 0.797 (active)
